Over roughly 33,000 sequences, “E-score (-0.5 to 0.5)” has its median near -0.043; the highest 2% begin near 0.37. The sample as a whole holds a higher share of the highest values than the screen did.
target: T1, Upc2 (UniProt Q12151); experiment: PBM E-score (8-mer binding enrichment) (E-score (-0.5 to 0.5)); higher = stronger / more preferred TF binding; conditions: protein concentration: 200 nM; construct: GST-full length
T1 sequence: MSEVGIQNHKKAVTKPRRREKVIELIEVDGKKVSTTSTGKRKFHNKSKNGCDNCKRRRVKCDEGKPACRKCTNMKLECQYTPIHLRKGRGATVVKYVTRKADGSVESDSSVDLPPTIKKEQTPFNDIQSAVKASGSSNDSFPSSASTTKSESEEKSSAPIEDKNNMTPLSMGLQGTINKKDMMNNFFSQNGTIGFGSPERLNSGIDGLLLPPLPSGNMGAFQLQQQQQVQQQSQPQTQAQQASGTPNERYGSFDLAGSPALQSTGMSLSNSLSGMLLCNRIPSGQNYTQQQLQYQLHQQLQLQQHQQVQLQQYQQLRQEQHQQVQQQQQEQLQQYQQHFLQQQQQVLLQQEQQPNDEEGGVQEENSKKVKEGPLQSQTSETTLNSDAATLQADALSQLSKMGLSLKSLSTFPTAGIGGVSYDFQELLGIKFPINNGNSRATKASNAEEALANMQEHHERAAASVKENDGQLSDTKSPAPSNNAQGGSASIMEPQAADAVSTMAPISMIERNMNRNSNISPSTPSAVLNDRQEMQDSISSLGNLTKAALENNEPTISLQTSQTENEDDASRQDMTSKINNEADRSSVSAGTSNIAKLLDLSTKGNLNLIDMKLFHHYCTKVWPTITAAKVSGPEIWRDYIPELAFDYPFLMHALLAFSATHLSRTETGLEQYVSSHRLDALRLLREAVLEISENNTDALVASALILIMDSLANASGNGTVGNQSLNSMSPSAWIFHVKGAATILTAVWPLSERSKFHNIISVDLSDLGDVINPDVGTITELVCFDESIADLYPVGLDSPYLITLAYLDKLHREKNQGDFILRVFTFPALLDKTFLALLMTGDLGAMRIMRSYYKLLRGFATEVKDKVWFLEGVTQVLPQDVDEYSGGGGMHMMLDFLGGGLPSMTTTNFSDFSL
Description: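 Universal 'all 10-mer' protein binding microarrays (Agilent AMADID 015681) probed with GST-tagged S. cerevisiae TFs (full-length or DBD) made by in vitro transcription/translation (PURExpress), about 100-200 nM. Bound TF was detected with fluorescent anti-GST. Each ungapped 8-mer (which stands for itself and its reverse complement) is scored by the PBM enrichment score (E-score), a modified Wilcoxon-Mann-Whitney statistic from -0.5 to +0.5, computed with the Universal PBM Analysis Suite. Scale: above 0.35 generally sequence-specific binding.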

First: CCTAAAGC
Second: GGTAAAGA
The “PBM E-score” value of the first is lower: -0.082 for the first, 0.0863 for the second.

Going from AGTAAAGC to CGGTTTAG, the “PBM E-score” value rises from -0.0204 to 0.161.

First: CGGAAGAG
Second: CCAGTTAC
The “PBM E-score” value of the first is higher: -0.146 for the first, -0.21 for the second.

Compared with TGTTAGAA, CGTTTGCC is higher in “PBM E-score” value: -0.177 for the first, 0.323 for the second.

Going from CGTTTGGA to CGTTTGGC, the “PBM E-score” value falls from 0.428 to 0.409.

Going from CGTTTGTC to CGTTTGAC, the “PBM E-score” value rises from 0.34 to 0.363.

Compared with GGTTTGCA, GGTTTGGA is lower in “PBM E-score” value: 0.0633 for the first, -0.0119 for the second.

Compared with AGTTTGGC, CGTTTGAA is higher in “PBM E-score” value: -0.015 for the first, 0.35 for the second.

First: CGTTTGCA
Second: CGTTTGAG
The “PBM E-score” value of the first is lower: 0.395 for the first, 0.396 for the second.

Compared with AGTTTGGA, CTTATGCC is lower in “PBM E-score” value: -0.014 for the first, -0.0216 for the second.

First: ATTCTGTA
Second: TGAAATCA
The “PBM E-score” value of the first is higher: 0.0418 for the first, -0.103 for the second.

First: CAACAAGC
Second: GGTGTCAA
The “PBM E-score” value of the first is higher: -0.163 for the first, -0.169 for the second.

First: ATCGATTG
Second: AACGGTTC
The “PBM E-score” value of the first is lower: 0.0896 for the first, 0.166 for the second.

First: CCTTCCAA
Second: GGGTTCAA
The “PBM E-score” value of the first is lower: -0.216 for the first, -0.157 for the second.

First: ACTTATTC
Second: ATCGCAGC
The “PBM E-score” value of the first is lower: -0.0293 for the first, 0.085 for the second.

Compared with AACGTCAC, ACGTCGTA is higher in “PBM E-score” value: -0.0182 for the first, 0.458 for the second.

Going from ACGTCGTG to GCGTCGTA, the “PBM E-score” value rises from 0.0636 to 0.468.

Going from GCGTCGCA to CCGTCGTC, the “PBM E-score” value falls from 0.19 to 0.0861.

Going from GCGTCGAA to ACGTCGTC, the “PBM E-score” value rises from -0.0193 to 0.206.

Going from CCGTCGGA to CCGTCGTA, the “PBM E-score” value rises from 0.0146 to 0.457.

Compared with AGGGTAGG, ACTAACCT is higher in “PBM E-score” value: -0.331 for the first, 0.042 for the second.

Going from ATCATCTG to TACCATGA, the “PBM E-score” value rises from -0.129 to -0.108.

First: ACTGAACG
Second: CCTGAACG
The “PBM E-score” value of the first is higher: 0.395 for the first, 0.394 for the second.

Going from CCTGAACC to CCTGAACA, the “PBM E-score” value rises from -0.146 to -0.0282.

First: ACTGAACA
Second: ACTGAACT
The “PBM E-score” value of the first is higher: 0.0269 for the first, -0.0256 for the second.

First: GCTCTTAA
Second: AGCAGAAG
The “PBM E-score” value of the first is higher: 0.108 for the first, -0.255 for the second.

First: ACAAATTC
Second: GGGCTGTA
The “PBM E-score” value of the first is higher: -0.0428 for the first, -0.0846 for the second.

First: AATCGTTC
Second: AATCGTTA
The “PBM E-score” value of the first is higher: 0.396 for the first, 0.292 for the second.

Going from AATCGTTG to CATCGTTC, the “PBM E-score” value rises from 0.142 to 0.416.

Compared with CATCGTGC, CATCGTTA is higher in “PBM E-score” value: 0.054 for the first, 0.324 for the second.

First: TACAGGAA
Second: ATCCGAGG
The “PBM E-score” value of the first is lower: 0.0741 for the first, 0.18 for the second.

Going from AGTCCTGA to AAAGGGCC, the “PBM E-score” value rises from -0.291 to -0.285.

First: AGTTTAGC
Second: CATTTAGC
The “PBM E-score” value of the first is higher: 0.00286 for the first, -0.0255 for the second.

Going from CGTTTAGC to GGTTTAGA, the “PBM E-score” value falls from 0.48 to -0.055.

First: CGTTTAGA
Second: AGTTTAGA
The “PBM E-score” value of the first is higher: 0.466 for the first, -0.00847 for the second.

Going from GGACTACA to ATTCCATC, the “PBM E-score” value rises from -0.219 to 0.0445.

First: CCCTACTA
Second: ATTGGTTA
The “PBM E-score” value of the first is lower: -0.242 for the first, -0.0342 for the second.

First: AGTGAGTC
Second: CAGTTGTC
The “PBM E-score” value of the first is lower: -0.211 for the first, -0.147 for the second.

Compared with CAGAGAGC, GGATTTAC is higher in “PBM E-score” value: -0.203 for the first, 0.00936 for the second.

First: AGCAGATG
Second: ACCGATTG
The “PBM E-score” value of the first is lower: -0.221 for the first, 0.0763 for the second.

Compared with AACGATTA, CACGATTC is lower in “PBM E-score” value: 0.364 for the first, 0.258 for the second.

Compared with AACGATTC, AACGATTG is lower in “PBM E-score” value: 0.393 for the first, 0.391 for the second.

First: AGCGATTC
Second: TAAAATCA
The “PBM E-score” value of the first is higher: 0.181 for the first, 0.0046 for the second.

First: ACGTGCTA
Second: CCCGCAAG
The “PBM E-score” value of the first is higher: 0.207 for the first, -0.239 for the second.

ATGTCATG was tested, and the “PBM E-score” value was -0.0317.

Reference: the supplement of paper PMC3334620
